PubChem BioAssay AID1347413 (National Center for Advancing Translational Sciences (NCATS), 2020)
The source made the active and inactive calls. Where a call stands in place of a potency, no number is given. Calls follow the shape of the dose curve; as a rule, active = well fitted curve in the direction sought with a large enough effect; inactive = no such curve, though single readings can be large or run the other way.

Assay: qHTS to identify inhibitors of the type 1 interferon - major histocompatibility complex class I in skeletal muscle: tertiary screen by RT-qPCR, retest select compounds
Conditions: C25cl48 myoblasts, IFN-beta, HLA-B RT-qPCR, 24 h; series mostly up to 49.8 µM
Excerpt: Assay Submitter (PI): Travis B. Kinder Ph.D. & James Inglese Ph.D. Assay Development and Screening Technology Laboratory (ADST) National Center for Advancing Translational Sciences (NCATS), Rockville, MD National Institute of Health (NIH), Bethesda, Maryland Idiopathic inflammatory myopathies, collectively referred to as myositis, are a group of rare autoimmune diseases characterized by skeletal muscle inflammation, weakness, and usually accompanied by systemic pathologies of the skin, lungs, or vasculature. Current immunosuppressive therapies and glucocorticoids are often not curative and are accompanied by harsh side effects, especially in children with juvenile myositis. We initiated a drug repurposing and development program to identify more targeted, less toxic therapeutics to treat myositis. Although its cause is not known, muscle from a subset of patients have an abundance of the inflammatory type 1 interferon (IFN) and a down-stream product major histocompatibility complex class I (MHC class I), which are both thought to contribute to damage and weakness. We conducted quantitative high throughput screening (qHTS) on 6,576 compounds (4,679 unique) through a series of cell-based assays to identify those that inhibit the IFN-stimulated expression of MHC class I in muscle precursor cells (myoblasts). The compound identification and evaluation strategy utilized a primary screen with reporter-tagged MHC class I in genome-engineered myoblasts, ATP content counter screen for viability, HLA-ABC immunofluorescence secondary screen, and HLA-B RT-qPCR tertiary screen. To determine if active compounds identified by qHTS in HLA-B HiBit reporter cells, and confirmed by HLA-ABC immunofluorescence, can inhibit the transcription of HLA-B mRNA, compounds were assayed by RT-qPCR. […] Briefly, five compounds identified from primary, counter, and secondary screening as inhibitory with minimal cytotoxicity were dispensed into 384-well plates using acoustic dispensing in a 6-point, 1:7 titration with a high final concentration of 10 uM. Normal immortalized human myoblasts C25cl48 were added to the plate with 4.0 ng/ml human IFN-beta for 24 hours, and cells were harvested and assayed by the Cells-to-Ct kit with TaqMan assays (Thermo Fisher).
PROTOCOL TABLE (as described by Inglese et al., 2007) SEQUENCE No. (e.g., 1, 2, 3, etc.); PARAMETER (e.g., Cells, Incubation, Reagent, etc.); VALUE; DESCRIPTION 0; Compounds; 150 nl; Follow-up compounds dispensed at 150 nl/well with Labcyte Echo 655 acoustic dispenser into one Corning white/clear bottom, high base TC 384-well plates (3765) 1a; Cells; 30 uL; Using a p200 manual pipette, seed 780 cells/well into 1 plate in 30 ul/well of iHSKM growth medium without dexamethasone into columns wells A1-A6. […]
For `C[C@]12C=CC(=O)C=C1CC[C@@H]1[C@@H]2[C@@H](O)C[C@@]2(C)[C@H]1CC[C@]2(O)C(=O)CO`, the Potency was “inactive”. With `Cc1ncsc1-c1ccc([C@H](C)NC(=O)[C@@H]2C[C@@H](O)CN2C(=O)[C@@H](NC(=O)COCCCOCCNC(=O)C[C@@H]2N=C(c3ccc(Cl)cc3)c3c(sc(C)c3C)-n3c(C)nnc32)C(C)(C)C)cc1` the Potency was 164 nM (active). In the case of `CC(=O)OCC(=O)[C@@]12OC(C)(C)O[C@@H]1C[C@H]1[C@@H]3C[C@H](F)C4=CC(=O)C=C[C@]4(C)[C@@]3(F)[C@@H](O)C[C@@]12C`, the Potency is reported as “inactive”. For `CS[C@H]1SC[C@@H]2C(=O)N(C)[C@H](C(C)C)C(=O)OC[C@H](NC(=O)c3cnc4ccccc4n3)C(=O)N[C@H](C)C(=O)N(C)[C@H]1C(=O)N(C)[C@H](C(C)C)C(=O)OC[C@H](NC(=O)c1cnc3ccccc3n1)C(=O)N[C@H](C)C(=O)N2C`, the Potency was 2.9 nM (active).
